Measured values taken from PubChem BioAssay AID1259240 (Keith Lab, Institute of Cancer Science, University of …, 2017).
A number with no mark means an inactive call. The source made the active and inactive calls. No stated cut-off is given here; in the data, active means fold change mostly below about -2 (no sharp cut-off); inactive means mostly above about -1.8.

Experiment: TERT promoter activity modulators, primary screen, cell-based, luciferase reporter, human (AID 1259240)
Conditions: A2780 TERT promoter luciferase reporter, 16 h; at 20 µM, fold versus average of vehicle-only wells

Compound | fold change
CS(=O)(=O)Nc1ccc(C2=NN(C(=O)c3ccco3)C(c3ccco3)C2)cc1 (stereo not given) | 1.01
Cc1ccc(Nc2nc3ccccc3n3cnnc23)cc1 | 1.11
CCOC(=O)c1c(CN2CCOCC2)oc2ccc(OC)cc12 | -1.29
COc1ccc(NC(=O)CSc2nc(-c3ccco3)cc(C(F)(F)F)n2)c(OC)c1 | -1.96
Cc1cc(NC(=O)CSCc2nc(-c3cccc(F)c3)oc2C)no1 | 1.06
COCCN1C(=O)C(=O)/C(=C(\O)c2ccc(OC)cc2)C12C(=O)N(C)c1ccccc12 (stereo not given) | -1.95
COC(=O)c1sc2ccccc2c1N | 1.26
CCN1C(=O)C(O)(CC(=O)c2ccc(Br)s2)c2ccccc21 (stereo not given) | -1.03
C=CCOc1ccc(-c2nc3s/c(=C\c4ccc(OC(C)=O)c(OC)c4)c(=O)n3n2)cc1 | 1.33
O=C(Cn1c(=O)n(CC(=O)NC2CCCC2)c(=O)c2ccccc21)Nc1cccc(F)c1 | 1.16
COC(=O)c1ccc(CSc2nc(-c3ccco3)cc(C(F)(F)F)n2)o1 | -2.77 (active)
Cn1c(=O)c2c(SCC(=O)Nc3ccccc3F)nc(-c3cccs3)nc2n(C)c1=O | 1.46
COc1ccc(-n2c(C)c(C(C)=O)c3cc(OCC(N)=O)ccc32)cc1 | -1.38
Cc1ccc(N2C(=O)c3n[nH]c(C)c3C2c2ccccc2F)cc1 (stereo not given) | 1.63
CS(=O)(=O)Nc1ccc(C2=NN(S(C)(=O)=O)C(c3ccccc3)C2)cc1 (stereo not given) | 1.5
